We go through 8 molecules from PubChem BioAssay.

Results filed as inconclusive are left out. The source made the active and inactive calls. Cut-off read from the data, not from the text of the source, unless noted: active = inhibition above about 80%; inactive = the rest.

A short description of experiment [1]: chitosan synthesis blockers in C. neoformans – flow cytometry, Cibacron Brilliant Red staining (AID 1347148; call rule not given here;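 note: compound exposure lasted three days at 37 degrees C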). The following applies: Cryptococcus neoformans chitosan, stronger effect = lower value; at 99.1 µM unless noted.
Experiment [2] is described as follows: growth inhibition, single agents and combos, LFS_MB_1R, cell-based, cisplatin or BGB combos, synergistic combos for chromothripsis tumors (AID 1671452).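 Note: cells exposed for 96 hours before readout.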 The following applies: LFS_MB_1R medulloblastoma cells, stronger effect = higher value.
The nature of experiment [3]: growth inhibition, single agents and combos, HTB85, cell-based, BGB or cisplatin IC20 combos, synergistic combos for chromothripsis tumors (AID 1671453).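 Note: cells exposed for 96 hours before readout; 0% = vehicle DMSO and 100% = high DMSO killing control.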 To be noted: HTB85 osteosarcoma cells, drug combinations, stronger effect = higher value.
A short description of experiment [4]: growth inhibition, single agents and combos, CRL2098, cell-based, BGB or cisplatin IC20 combos, synergistic combos for chromothripsis tumors (AID 1671454).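 Note: cells exposed for 96 h before readout; 0% = vehicle DMSO and 100% = killing by high DMSO.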 The following applies: CRL2098 osteosarcoma cells, drug combinations, stronger effect = higher value.
Experiment [5] is described as follows: growth inhibition, single agents and combos, HD-MB03, cell-based, BGB or cisplatin IC20 combos, synergistic combos for chromothripsis tumors (AID 1671455; in the data active = inhibition above about 83%;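 note: 0% = vehicle DMSO and 100% = high DMSO as cytotoxic control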). The following applies: HD-MB03 medulloblastoma cells, stronger effect = higher value.
The nature of experiment [6]: growth inhibition, single agents and combos, UWB1.289, cell-based, BGB or cisplatin combos, synergistic combos for chromothripsis tumors (AID 1671456).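 Note: cells exposed to compound for four days; 0% = vehicle DMSO and 100% = killing by high DMSO.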 To be noted: UWB1.289 ovarian carcinoma cells, stronger effect = higher value.
Experiment [7] can be described thus: growth inhibition, single agents and combos, LFS_MB_2R, cell-based, cisplatin combos, synergistic combos for chromothripsis tumors (AID 1671457).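 Note: cells exposed to compound for four days before readout.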 The following applies: LFS_MB_2R medulloblastoma cells, stronger effect = higher value.
The nature of experiment [8]: growth inhibition, MDA-MB-436, cell-based, BGB or cisplatin combos, synergistic combos for chromothripsis tumors (AID 1671458; call rule not given here;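 note: cells exposed for 96 hours; 0% = vehicle DMSO and 100% = killing by high DMSO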). The following applies: MDA-MB-436 breast carcinoma growth inhibition, drug combinations, stronger effect = higher value.
Experiment [9] in a line: UWB1.289_BRCA1 ovarian cancer growth, cell-based, BGB or cisplatin combinations (AID 1671459). To be noted: UWB1.289 BRCA1 ovarian carcinoma, drug combinations, stronger effect = higher value.
The nature of experiment [10]: drug combination toxicity in non-malignant astrocytes – cell-based, BGB or cisplatin IC20 combos, cytotoxicity control for chromothriptic childhood tumor combination screen (AID 1671460).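 Note: cells exposed to compounds for 96 hours before viability readout; 0% = vehicle and 100% = killing control.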 The following applies: Human astrocytes, viability inhibition, drug combinations, at 0.5 µM, stronger effect = higher value.
Experiment [11] can be described thus: BT084 cell growth, single and combined drugs, ICGC_MB145, cisplatin and BGB IC40 combos (AID 1671461).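 Note: cells exposed to drugs for 96 hours; 0% = vehicle DMSO and 100% = high DMSO full killing control.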 To be noted: BT084 medulloblastoma cells, drug combinations, stronger effect = higher value.
The nature of experiment [12]: RCMB18 cell growth, single agent and combined, cisplatin and BGB IC40 combos (AID 1671462).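 Note: cells exposed to compound for four days.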 The following applies: RCMB18 medulloblastoma cells, stronger effect = higher value.
Experiment [13] can be described thus: CRL1545 cell growth, single agent and combined, cisplatin and BGB IC20 combos (AID 1671464).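 Note: cells exposed to compound for 96 hours before readout; 0% = vehicle DMSO and 100% = high DMSO killing control.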 To be noted: CRL1545 osteosarcoma cells, stronger effect = higher value.
Experiment [14] can be described thus: rescue of PC12 cells from polyQ htt toxicity – LDH release (AID 1610). To be noted: PC12 mutant huntingtin toxicity, final LDH at 4 uM, stronger effect = lower value. A general note: LDH leaks from cells whose membrane has failed.
The nature of experiment [15]: compounds altering HSF1 focus formation in cells – imaging, Selleck Cancer Library (AID 1347162; in the data active = plate-normalised HSF1 focus index below about 0.46). To be noted: human cells, HSF1 nuclear foci imaging, at 10 µM; SSMD: measured here: HSF1 foci SSMD mean; cell count: measured here: cell number; plate-normalised HSF1 focus index: stronger effect = lower value.
Where [16] appears, read: measured here: combination with cisplatin, at 0.5 µM.
The mark [17] stands for this setting: measured here: combination with cisplatin, at 5 µM.

In the case of `COc1ccc2c(c1)c(CC(=O)O)c(C)n2C(=O)c1ccc(Cl)cc1`, the fold fluorescence in experiment [1] is 4.17 [at 139.7 µM] (inactive).
For orientation: inhibition means the change of the read-out against control, counted positive when it falls. As for `CCn1cc(C(=O)O)c(=O)c2cc(F)c(N3CCNCC3)cc21`, the inhibition in experiment [2] (at 0.5 µM) is 16.4% (inactive); in experiment [2] (measured here: combination with BGB IC40, at 0.05 µM) it was -0.695%; in [2] (setting [16]), 26.1%; in experiment [2] (setting [17]), 22.9%; in experiment [3] (at 0.5 µM), -8.02% (inactive); in experiment [3] (measured here: with BGB IC20, at 0.5 µM) it was -33.2%. Further, the inhibition in experiment [3] (measured here: with BGB IC20, at 5 µM) was -19.1%; in experiment [3] (measured here: with cisplatin IC20, at 0.5 µM), 12.6%; in experiment [3] (measured here: with cisplatin IC20, at 5 µM) it was -7.29%; in experiment [3] (single agent, at 5 µM) it was 1.89%; in experiment [4] (at 0.5 µM), -43.9% (inactive); in [4] (measured here: combination with BGB at IC20, at 0.5 µM) it was -32.8%. In addition, the inhibition is -33.5% in experiment [4] (measured here: combination with cisplatin at IC20, at 0.5 µM); -1.96% (inactive) in experiment [5] (at 0.5 µM); -6.97% in [5] (measured here: combo with BGB at IC20, at 0.5 µM); 4.39% in experiment [5] (measured here: combo with cisplatin at IC20, at 0.5 µM); 3.04% (inactive) in experiment [6] (at 0.5 µM); -22.6% in [6] (measured here: inhibition with BGB combination, at 0.05 µM). Besides, the inhibition in experiment [6] (measured here: inhibition with cisplatin combination, at 0.05 µM) is -1.67%; in [7] (at 0.5 µM), -18.9% (inactive); in experiment [7] (setting [16]), -13.2%; in experiment [7] (setting [17]), -11.8%; in [8] (at 0.5 µM) it was -18.4% (inactive); in experiment [8] (measured here: BGB combination, at 0.5 µM) it was -12.8%. In addition, the inhibition in experiment [8] (measured here: BGB combination, at 5 µM) is -3.58%; in experiment [8] (measured here: cisplatin combination, at 0.5 µM), -41.9%; in experiment [8] (measured here: cisplatin combination, at 5 µM) it was -18.8%; in [9] (BGB combination, concentration series, at 5 µM), -3.45%; in experiment [9] (at 0.5 µM), 2.01% (inactive); in experiment [9] (cisplatin combination, concentration series, at 5 µM), 12.5%. Moreover, the inhibition in experiment [10] is 5.02% (inactive); in experiment [10] (measured here: combo with BGB IC20), 10.6%; in experiment [10] (measured here: combo with cisplatin IC20) it was -14.6%; in experiment [11] (at 0.5 µM), -27.2% (inactive); in experiment [11] (cisplatin combination, at 0.5 µM), -24.4%; in experiment [11] (cisplatin combination, at 5 µM), -61.7%. For the same molecule, the inhibition in [11] (measured here: BGB IC40 combination 0.05 uM, at 0.05 µM) was -27.3%; in experiment [11] (single agent, at 5 µM), -32.3%; in experiment [12] (at 0.5 µM), -5.94% (inactive); in experiment [12] (cisplatin combo, at 5 µM), -71.7%; in experiment [12] (measured here: BGB IC40 combination, at 0.05 µM), -15.2%; in experiment [12] (setting [16]) it was 20.7%. The inhibition was -42.9% in [12] (single agent, at 5 µM); -19.2% (inactive) in experiment [13] (at 0.5 µM); -33.4% in experiment [13] (measured here: with BGB IC20 combination, at 0.5 µM); -12.1% in experiment [13] (measured here: with cisplatin IC20 combination, at 0.5 µM); 20.3% in [13] (single agent, at 0.05 µM); 24% in [13] (single agent, at 5 µM).
For `Nc1c2c(nc3ccccc13)CCCC2`, in experiment [14], the normalised LDH release stood at 0.878.
Take `O=C1N=C(O)CN1/N=C/c1ccc(-c2ccc([N+](=O)[O-])cc2)o1`: the fold fluorescence in experiment [1] was 4.66 [at 159.1 µM] (inactive).
Turning to `CC(=O)O[C@]1(C(C)=O)CC[C@H]2[C@@H]3C=C(C)C4=CC(=O)CC[C@]4(C)[C@H]3CC[C@@]21C`, in [15], the SSMD was 0.639, the cell count worked out at 7050 and the plate-normalised HSF1 focus index is 1.04 (inactive).
In the case of `O=C(c1ccccc1)c1ccc2n1CCC2C(=O)O` (centres undefined), in experiment [14], the normalised LDH release turned out to be 0.828.
As for `CN1CCN(CCCN2c3ccccc3Sc3ccc(C(F)(F)F)cc32)CC1`, the fold fluorescence in experiment [1] was 10.1 [at 122.7 µM] (inactive).
For `C[C@@H]1C[C@H]2[C@@H]3CCC4=CC(=O)C=C[C@]4(C)[C@@]3(F)[C@@H](O)C[C@]2(C)[C@@]1(O)C(=O)CO`, in experiment [15], the SSMD was determined as 1.52, the cell count was 6940 and the plate-normalised HSF1 focus index is 1.08 (inactive).
